Data on 6 compounds can be found in ChEMBL document CHEMBL1961873, “Compounds: GSK PKIS; Assays: Nanosyn kinase panel” (2012).

Experiment [1] has as its target Serine/threonine-protein kinase pim-2 (Homo sapiens) (UniProt Q9P1W9). To be noted: at 1 µM.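 Further: each value is a mean of the inhibition measurements against the kinase.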
The target of experiment [2] is Serine/threonine-protein kinase pim-3 (Homo sapiens) (UniProt Q86V86). The settings on record: at 0.1 µM.
For experiment [3] the target is unchanged. To be noted: at 1 µM.
The target in experiment [4] is T1, MAP kinase-activated protein kinase 5 (Homo sapiens) (UniProt Q8IW41).
T1 sequence (whole entry): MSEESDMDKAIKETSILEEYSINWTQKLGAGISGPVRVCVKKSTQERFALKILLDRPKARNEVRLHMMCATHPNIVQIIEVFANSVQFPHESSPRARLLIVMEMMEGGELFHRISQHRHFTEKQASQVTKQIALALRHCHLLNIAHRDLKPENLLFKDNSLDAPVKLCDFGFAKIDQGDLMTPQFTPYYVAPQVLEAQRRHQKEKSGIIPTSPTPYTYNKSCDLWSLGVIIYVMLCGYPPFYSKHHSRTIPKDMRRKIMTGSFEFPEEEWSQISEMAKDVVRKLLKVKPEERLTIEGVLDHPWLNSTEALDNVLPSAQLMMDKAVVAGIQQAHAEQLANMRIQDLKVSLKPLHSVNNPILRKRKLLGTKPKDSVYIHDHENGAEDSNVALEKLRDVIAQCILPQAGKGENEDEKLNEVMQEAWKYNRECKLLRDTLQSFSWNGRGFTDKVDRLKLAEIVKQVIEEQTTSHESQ
The settings on record: at 0.1 µM.

Experiment [5] addresses T1, MAP kinase-activated protein kinase 5 (Homo sapiens). The settings on record: at 1 µM.
In experiment [6] the target is Serine/threonine-protein kinase SIK1 (Homo sapiens) (UniProt P57059). The settings on record: at 0.1 µM.
Experiment [7] shares this target. The settings on record: at 1 µM.
For experiment [8], the target named is Serine/threonine-protein kinase SIK2 (Homo sapiens) (UniProt Q9H0K1). To be noted: at 0.1 µM.
The target is the same in experiment [9]. The settings on record: at 1 µM.
For experiment [10], the target named is T2, Serine/threonine-protein kinase TBK1 (Homo sapiens) (UniProt Q9UHD2).
T2 sequence (whole entry): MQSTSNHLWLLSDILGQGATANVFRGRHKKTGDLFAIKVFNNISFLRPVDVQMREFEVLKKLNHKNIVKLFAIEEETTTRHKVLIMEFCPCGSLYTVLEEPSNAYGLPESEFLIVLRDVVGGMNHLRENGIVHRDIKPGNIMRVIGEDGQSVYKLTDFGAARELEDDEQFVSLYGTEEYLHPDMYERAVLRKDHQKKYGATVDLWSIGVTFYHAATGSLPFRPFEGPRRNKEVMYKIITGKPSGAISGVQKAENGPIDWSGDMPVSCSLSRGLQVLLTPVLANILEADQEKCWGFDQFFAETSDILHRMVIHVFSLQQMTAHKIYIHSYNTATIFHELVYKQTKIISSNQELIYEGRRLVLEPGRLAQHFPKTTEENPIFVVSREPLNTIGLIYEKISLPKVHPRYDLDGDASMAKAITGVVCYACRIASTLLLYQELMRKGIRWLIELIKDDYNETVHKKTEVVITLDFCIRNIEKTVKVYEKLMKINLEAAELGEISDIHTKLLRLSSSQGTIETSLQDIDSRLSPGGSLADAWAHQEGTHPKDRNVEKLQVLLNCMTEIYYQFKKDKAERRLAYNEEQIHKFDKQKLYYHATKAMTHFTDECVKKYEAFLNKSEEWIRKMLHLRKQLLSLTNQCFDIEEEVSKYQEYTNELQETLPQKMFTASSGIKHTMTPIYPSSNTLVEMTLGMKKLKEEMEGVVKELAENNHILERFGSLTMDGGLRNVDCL
To be noted: at 0.1 µM.

In experiment [11] the target is T2, Serine/threonine-protein kinase TBK1 (Homo sapiens). The settings on record: at 1 µM.
Experiment [12] concerns the target T3, Testis-specific serine/threonine-protein kinase 1 (Homo sapiens) (UniProt Q9BXA7).
T3 sequence (whole entry): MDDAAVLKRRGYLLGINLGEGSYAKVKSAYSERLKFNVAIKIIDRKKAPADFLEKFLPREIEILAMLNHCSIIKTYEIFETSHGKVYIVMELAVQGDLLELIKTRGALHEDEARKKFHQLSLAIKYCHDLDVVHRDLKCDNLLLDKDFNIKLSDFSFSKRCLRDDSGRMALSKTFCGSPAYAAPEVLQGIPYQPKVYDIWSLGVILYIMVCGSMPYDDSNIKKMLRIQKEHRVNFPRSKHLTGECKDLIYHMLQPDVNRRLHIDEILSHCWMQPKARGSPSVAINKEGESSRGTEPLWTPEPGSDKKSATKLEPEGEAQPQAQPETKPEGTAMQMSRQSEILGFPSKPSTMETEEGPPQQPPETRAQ
The settings on record: at 0.1 µM.

Experiment [13] has as its target T3, Testis-specific serine/threonine-protein kinase 1 (Homo sapiens). The settings on record: at 1 µM.
In experiment [14] the target is T4, Testis-specific serine/threonine-protein kinase 2 (Homo sapiens) (UniProt Q96PF2).
T4 sequence (whole entry): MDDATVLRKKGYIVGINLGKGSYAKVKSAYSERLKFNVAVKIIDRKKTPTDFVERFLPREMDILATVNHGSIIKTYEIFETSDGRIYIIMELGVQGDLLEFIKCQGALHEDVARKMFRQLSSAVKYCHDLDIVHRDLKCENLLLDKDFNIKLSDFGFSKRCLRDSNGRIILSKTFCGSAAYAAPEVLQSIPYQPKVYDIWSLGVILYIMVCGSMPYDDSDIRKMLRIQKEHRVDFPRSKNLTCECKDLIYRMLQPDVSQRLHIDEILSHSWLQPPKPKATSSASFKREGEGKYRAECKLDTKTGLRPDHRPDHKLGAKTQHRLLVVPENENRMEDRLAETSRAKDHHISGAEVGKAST
To be noted: at 0.1 µM.

Experiment [15] deals with T4, Testis-specific serine/threonine-protein kinase 2 (Homo sapiens). The settings on record: at 1 µM.
In experiment [16] the target is Casein kinase I isoform alpha (Homo sapiens) (UniProt P48729). The settings on record: at 0.1 µM.
Experiment [17] has the same target. To be noted: at 1 µM.
The target in experiment [18] is Casein kinase I isoform gamma-1 (Homo sapiens) (UniProt Q9HCP0). To be noted: at 0.1 µM.
Experiment [19] has the same target. To be noted: at 1 µM.
The target in experiment [20] is Casein kinase I isoform gamma-2 (Homo sapiens) (UniProt P78368). To be noted: at 0.1 µM.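 Further: values are mean inhibition figures reported as part of the GSK PKIS dataset.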
Casein kinase I isoform gamma-2 (Homo sapiens), sequence (P78368 whole entry, looked up, canonical isoform): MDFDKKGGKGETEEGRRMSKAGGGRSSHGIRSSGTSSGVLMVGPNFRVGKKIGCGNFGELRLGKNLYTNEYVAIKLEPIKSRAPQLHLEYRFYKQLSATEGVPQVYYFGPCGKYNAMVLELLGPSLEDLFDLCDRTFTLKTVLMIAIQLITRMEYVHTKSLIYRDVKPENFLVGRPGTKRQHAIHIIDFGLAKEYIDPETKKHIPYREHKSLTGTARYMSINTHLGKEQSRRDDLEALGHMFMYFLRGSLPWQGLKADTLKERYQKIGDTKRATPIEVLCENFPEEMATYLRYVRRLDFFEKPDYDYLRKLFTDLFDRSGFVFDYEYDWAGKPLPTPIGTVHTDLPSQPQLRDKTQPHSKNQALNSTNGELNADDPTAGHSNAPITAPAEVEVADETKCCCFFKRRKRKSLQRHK

Serine/threonine-protein kinase SIK1 (Homo sapiens), sequence (P57059 whole entry): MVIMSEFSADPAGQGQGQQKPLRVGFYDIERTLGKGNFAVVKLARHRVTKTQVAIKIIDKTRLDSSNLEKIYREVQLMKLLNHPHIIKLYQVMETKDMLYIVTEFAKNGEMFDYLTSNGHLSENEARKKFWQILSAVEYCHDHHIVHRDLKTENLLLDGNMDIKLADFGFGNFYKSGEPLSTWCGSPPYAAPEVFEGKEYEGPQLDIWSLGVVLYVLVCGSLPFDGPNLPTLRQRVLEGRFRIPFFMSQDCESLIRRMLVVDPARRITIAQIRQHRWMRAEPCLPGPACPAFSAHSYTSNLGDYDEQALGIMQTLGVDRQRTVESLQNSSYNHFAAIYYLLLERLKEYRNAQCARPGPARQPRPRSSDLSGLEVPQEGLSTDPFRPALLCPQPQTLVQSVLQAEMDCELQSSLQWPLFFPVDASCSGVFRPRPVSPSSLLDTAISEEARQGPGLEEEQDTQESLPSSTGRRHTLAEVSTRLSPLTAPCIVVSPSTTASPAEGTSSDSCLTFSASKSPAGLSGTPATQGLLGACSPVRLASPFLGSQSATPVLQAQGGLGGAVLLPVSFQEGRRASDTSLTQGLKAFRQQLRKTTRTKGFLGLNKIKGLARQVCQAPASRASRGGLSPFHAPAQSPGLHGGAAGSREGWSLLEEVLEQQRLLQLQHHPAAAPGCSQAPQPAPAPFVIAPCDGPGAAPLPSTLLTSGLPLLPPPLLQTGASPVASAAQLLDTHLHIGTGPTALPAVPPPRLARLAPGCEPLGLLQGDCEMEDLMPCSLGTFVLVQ
Casein kinase I isoform alpha (Homo sapiens), sequence (P48729 2-337 limits assumed): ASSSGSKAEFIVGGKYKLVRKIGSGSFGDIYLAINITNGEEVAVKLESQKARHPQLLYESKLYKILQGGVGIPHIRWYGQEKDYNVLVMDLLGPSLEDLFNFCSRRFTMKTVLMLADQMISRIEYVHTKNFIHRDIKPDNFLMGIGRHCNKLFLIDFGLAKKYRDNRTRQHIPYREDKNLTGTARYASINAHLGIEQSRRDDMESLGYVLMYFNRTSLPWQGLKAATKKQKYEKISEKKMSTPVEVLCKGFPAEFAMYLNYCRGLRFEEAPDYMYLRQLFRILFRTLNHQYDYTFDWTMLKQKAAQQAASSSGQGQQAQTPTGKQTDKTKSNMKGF
Serine/threonine-protein kinase pim-2 (Homo sapiens), sequence (Q9P1W9 whole entry, looked up): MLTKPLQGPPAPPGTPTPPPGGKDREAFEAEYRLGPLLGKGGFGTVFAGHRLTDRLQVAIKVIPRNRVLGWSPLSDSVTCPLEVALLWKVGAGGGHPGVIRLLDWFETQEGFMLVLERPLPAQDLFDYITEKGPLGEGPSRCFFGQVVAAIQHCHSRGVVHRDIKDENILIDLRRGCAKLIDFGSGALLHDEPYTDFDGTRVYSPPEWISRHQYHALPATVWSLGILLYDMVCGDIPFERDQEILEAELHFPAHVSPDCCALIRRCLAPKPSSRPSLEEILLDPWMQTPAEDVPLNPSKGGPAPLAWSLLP
Serine/threonine-protein kinase SIK2 (Homo sapiens), sequence (Q9H0K1 whole entry, looked up): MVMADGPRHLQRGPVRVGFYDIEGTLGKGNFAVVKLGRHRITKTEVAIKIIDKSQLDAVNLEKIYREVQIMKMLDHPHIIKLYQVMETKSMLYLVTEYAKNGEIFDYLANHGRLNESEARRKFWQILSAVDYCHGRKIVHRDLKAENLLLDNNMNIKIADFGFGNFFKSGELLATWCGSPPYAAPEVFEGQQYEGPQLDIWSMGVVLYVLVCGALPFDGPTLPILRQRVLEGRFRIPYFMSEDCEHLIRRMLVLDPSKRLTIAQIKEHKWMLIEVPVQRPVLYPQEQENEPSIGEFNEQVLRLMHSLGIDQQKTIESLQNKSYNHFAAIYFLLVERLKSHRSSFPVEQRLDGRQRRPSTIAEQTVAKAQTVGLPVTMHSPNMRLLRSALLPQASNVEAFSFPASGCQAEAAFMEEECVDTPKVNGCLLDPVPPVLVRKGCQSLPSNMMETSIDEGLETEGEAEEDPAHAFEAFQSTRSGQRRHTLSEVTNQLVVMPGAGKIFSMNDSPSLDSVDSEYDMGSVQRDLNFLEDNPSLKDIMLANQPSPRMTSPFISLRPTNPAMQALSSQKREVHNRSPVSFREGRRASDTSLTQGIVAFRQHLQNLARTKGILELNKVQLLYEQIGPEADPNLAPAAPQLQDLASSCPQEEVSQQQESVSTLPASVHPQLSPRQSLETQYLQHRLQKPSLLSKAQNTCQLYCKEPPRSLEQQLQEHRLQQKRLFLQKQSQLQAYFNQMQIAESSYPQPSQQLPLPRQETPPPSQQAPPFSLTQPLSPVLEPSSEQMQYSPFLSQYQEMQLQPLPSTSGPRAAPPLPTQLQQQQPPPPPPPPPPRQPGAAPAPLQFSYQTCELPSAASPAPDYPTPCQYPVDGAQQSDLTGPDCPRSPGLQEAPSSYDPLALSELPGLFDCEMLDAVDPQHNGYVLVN
Casein kinase I isoform gamma-1 (Homo sapiens), sequence (Q9HCP0 whole entry, looked up, canonical isoform): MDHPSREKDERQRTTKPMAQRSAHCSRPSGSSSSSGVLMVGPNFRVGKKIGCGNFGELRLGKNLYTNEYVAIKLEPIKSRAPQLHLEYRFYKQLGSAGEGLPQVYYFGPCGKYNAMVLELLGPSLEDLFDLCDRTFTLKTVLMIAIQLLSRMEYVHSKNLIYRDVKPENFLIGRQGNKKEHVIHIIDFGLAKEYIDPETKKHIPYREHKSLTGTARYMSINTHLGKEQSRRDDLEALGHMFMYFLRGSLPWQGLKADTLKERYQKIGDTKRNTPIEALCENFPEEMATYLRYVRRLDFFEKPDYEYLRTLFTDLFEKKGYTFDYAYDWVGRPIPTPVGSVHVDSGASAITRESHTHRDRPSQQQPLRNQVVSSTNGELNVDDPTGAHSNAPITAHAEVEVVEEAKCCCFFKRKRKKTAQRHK

As for `COC(=O)Nc1nc2ccc(S(=O)(=O)c3ccc(NC(=O)Nc4cc(C(F)(F)F)ccc4F)cc3)cc2[nH]1`, the inhibition – broadly, the change of the read-out against control, counted positive when it falls – was 0.73% in experiment [1]; -0.65% in experiment [2]; -1.2% in experiment [3]; 0.38% in experiment [4]; -0.4% in experiment [5]; 2.55% in experiment [6]. Further, the inhibition came out at 3.12% in experiment [7]; 0.97% in experiment [8]; 0.1% in [9]; 2.66% in [10]; 3.98% in experiment [11]; 2.57% in experiment [12]. The inhibition in experiment [13] was 0.57%; in [14], 0.12%; in experiment [15], -0.82%; in experiment [16], 2.65%; in experiment [17], 5.12%; in experiment [18], 2.34%. In addition, the inhibition amounted to 2.83% in experiment [19] and 1.08% in experiment [20].

As to `O=C(O[C@H]1CN[C@H](C#Cc2cc3ncnc(Nc4ccc(Cc5ccccc5)cc4)c3s2)C1)N1CCOCC1`, the inhibition in experiment [1] was 1.06%; in experiment [2], 1.54%; in experiment [3], 3.8%; in experiment [4], 0.58%; in experiment [5] it was -0.05%; in [6], 0.92%. Moreover, the inhibition in [7] was -0.23%; in experiment [8], -0.21%; in [9], -0.83%; in [10], -0.27%; in experiment [11], 1.65%; in experiment [12], 0.42%. Moreover, the inhibition was 0.57% in experiment [13]; 1.12% in experiment [14]; -0.88% in experiment [15]; 0.51% in experiment [16]; 1.74% in [17]; 2.25% in experiment [18]. In addition, the inhibition in experiment [19] stood at 2.28%; in [20], 2.49%.

For `CN1CCC(n2cnc(-c3ccc(F)cc3)c2-c2ccnc(N)n2)CC1`, the inhibition was 6.09% in experiment [1]; 2.48% in [2]; 21.3% in experiment [3]; 1% in [4]; 1.6% in experiment [5]; 2.58% in [6]. Besides, the inhibition was 7.47% in [7]; 7.38% in [8]; 21.9% in experiment [9]; -1.27% in [10]; 3.54% in experiment [11]; 2.05% in [12]. Moreover, the inhibition in experiment [13] came to 3.07%; in experiment [14], 2.28%; in experiment [15], 1.61%; in experiment [16], 30.1%; in experiment [17], 73.1%; in experiment [18] it was 1.88%. Further, the inhibition in experiment [19] is 9.03%; in experiment [20] it was 1.68%.

`c1cc(-c2cnn3nc(N4CCOCC4)ccc23)nc(NC2CC2)n1`: the inhibition is 0.92% in experiment [1]; -0.59% in [2]; 4.8% in experiment [3]; 1.08% in experiment [4]; 0.41% in experiment [5]; 7.04% in experiment [6]. Also, the inhibition is 5.66% in experiment [7]; 6.34% in [8]; 7.7% in experiment [9]; 3.02% in [10]; 6.36% in experiment [11]; 2.66% in experiment [12]. The inhibition in [13] is 5.12%; in [14] it was 0.16%; in experiment [15] it was -3.76%; in [16], 5.43%; in experiment [17], 15.8%; in experiment [18], 3.42%. For the same compound, the inhibition in experiment [19] came to 8.05%; in experiment [20], 3.35%.

In the case of `COc1ccc(-c2cc3c(N)ncnc3o2)cc1`, the inhibition in [1] is 2.23%; in experiment [2] it was 1.44%; in [3] it was 6.86%; in experiment [4], -0.43%; in experiment [5], -0.51%; in experiment [6], -3.64%. Further, the inhibition was 12% in experiment [7]; 5.43% in experiment [8]; 7.33% in [9]; 0.41% in [10]; 1.62% in experiment [11]; -1.68% in experiment [12]. The inhibition was 1.43% in experiment [13]; -1.12% in [14]; -0.58% in [15]; -2.35% in experiment [16]; -1.14% in [17]; -1.13% in experiment [18]. Also, the inhibition in experiment [19] was -0.49%; in experiment [20], -0.59%.

Turning to `COc1cc(Nc2nccc(Nc3ccc4c(C)n[nH]c4c3)n2)cc(OC)c1OC`, the inhibition is 1.57% in experiment [1]; 2.01% in experiment [2]; -0.7% in [3]; -0.04% in experiment [4]; -1.77% in experiment [5]; 8.95% in experiment [6]. For the same compound, the inhibition amounted to 51.2% in [7]; 4.45% in experiment [8]; 28% in [9]; 4.57% in experiment [10]; 26.3% in experiment [11]; 1.79% in experiment [12]. Moreover, the inhibition in experiment [13] was 12.6%; in [14], -0.93%; in experiment [15], -0.95%; in experiment [16], 0.44%; in experiment [17], 0.47%; in experiment [18] it was 2.35%. Also, the results for the inhibition in experiment [19] and in [20] were 1.23% and -0.28%, respectively.
